Here are results for 46 compounds from PubChem BioAssay AID493014 (National Center for Advancing Translational Sciences (NCATS), 2011).

Structures are written as SMILES. The whole screen tested about 340,000 compounds, of which about 170 (0.05%) were called active. About 26% were inconclusive and are not listed. Calls come from the whole dose curve; as a rule, active = well fitted inhibition curve with a large enough effect in the signal ratio, with a control signal flat (not every such curve was filed as active); inconclusive = small, poorly fitted or top-dose-only effect, or effect the other way, or a change in a side signal; inactive = flat fitted curve, though single readings scatter; the % refers to the signal ratio. For the sample, actives were picked, then their nearest neighbours and some compounds at random.
Potency is the fitted concentration of half-maximal effect.

A short description of this assay: qHTS Assay to Find Inhibitors of Chronic Active B-Cell Receptor Signaling.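 For activity change, negative = inhibition: plate controls were basal doxycycline-induced cells for no effect and cells given 10 µM MG132 for full effect.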 The settings on record: ABC-DLBCL IkBa-CBG/CBR reporter, luminescence ratio, 4 h; series mostly up to 46.1 µM; activity change, negative = inhibition: at the top concentration. The text has this: NIH Molecular Libraries Probe Production Network [MLPCN] NIH Chemical Genomics Center [NCGC] MLPCN Grant: 1 R03 DA031086-01A1 PI Name: Dr. R. Eric Davis NCGC Assay Overview: Diffuse large B-cell lymphoma (DLBCL) is the most common category of non-Hodgkin lymphoma, with ~20,000 new cases per year in the United States. DLBCL should be regarded as a collection of different neoplasms. Microarray gene expression analysis has defined two principal types of DLBCL, named for their similarity to normal B cell stages or activation states: a germinal center B-cell (GCB) type, and an activated B-cell (ABC) type. In ABC-DLBCL, a constitutive high-level activity of the NF-kappaB family of transcription factors has been observed (1) and NF-kappaB target genes are more highly expressed in ABC primary tumors than in GCB tumors. Functional studies have shown a constitutive high-level activity of the IkappaB (inhibitor of kappa-B) kinase (IKK) complex. […] Further analysis of DLBCL primary tumors for NF-kappaB target gene expression imply that although CARD11 is required for constitutive IKK activity in all ABC-DLBCL lines, mutations in CARD11 may be the root cause of IKK activation only in lines or tumors with such mutations. In other words, CARD11 mutations may explain NF-kappaB activation in only 10% of ABC-DLBCL cases. […] This process has been termed 'chronic active BCR signaling' (CABS). The goal of this screen is to find small-molecule inhibitors of the CABS pathway found in ABC-DLBCL lines using a cell-based assay that measures IkappaBalpa stability, which has already been extensively validated in the OCI-Ly3 line (PubChem AID:445; REF: 4). […] The assay uses green (CBG68) and red (CBR) emitting beetle luciferases [Chroma-GloTM developed by Promega Corp.] where the green luciferase is fused to IkappaBalpha and the red luciferase is present in its native state. Both luciferase genes are stably present in the TMD8 human ABC DLBCL cell line, but their expression is under the control of tetracycline-inducible promoters. Following the addition of doxycycline to induce expression of the luciferases, the green luminescence in control cultures rises only slowly because the CBG fusion partner IkappaBalpha is targeted by IKK activity for rapid degradation. In contrast, green luminescence rises rapidly in the presence of proteasome inhibitors or IKK inhibitors. The rise in red luminescence of CBR is not affected by proteasome or IKK inhibitors, and serves as normalization for cell number and nonspecific effects. Compounds were screened as a concentration-titration series that ranged from 46 uM to 3 nM.
NCGC Assay Protocol Summary: Cells were seeded in 1536-well plates at 5000 cells/4uL in IMDM medium containing 0.5% FBS, w/o phenol red, 1% penicillin/streptomycin. Then, 23 nL of compounds or DMSO were delivered to each well using a pin tool. One uL 20ng/ml doxycycline was then dispensed into white solid 1536-well plates and the plates were incubated at 37C/5% C02 in a cell incubator for 4 hrs. Then 4 uL luminescent substrate mix (in-house prepared: 150 mM Tris-Cl, pH 7.6, 3 mM MgCl2, 1% Triton X-100, 5 mM DTT, 0.2 mM CoA, 0.15 mM ATP, 5 mM D-luciferin, final concentrations) was added to each well. The plate was incubated at r.t. for 10-15 min. The plates were measured on a ViewLux plate reader for green luminescence (540/20 nm filter) and red luminescence (618/8 nm filter). The green and red luminescent signals were corrected for red and green luminescence filter overlap using previously determined filter calibration constants (determined using the procedure outlined in the Promega Technical Manual; REF 4). The %Activity was determined from the ratio of corrected green/red luminescent values. MG132 were used as control. […] Red luminescent %Activity was normalized to the difference between red luminesence in basal cells (0%Activity) and zero luminescence (-100% Activity). […]
With `COc1ccc(-c2c(C#Cc3ccsc3)c3cc(-c4ccc(CN5CCOCC5)cc4)ccc3n2C)cc1`, the “activity change, negative = inhibition” value was 3.39% (inactive).

As to `COc1cccc(CNC(=O)COc2cc(O)c3c(c2)OC(C)(C)CC3=O)c1`, the “activity change, negative = inhibition” value was -1.68% (inactive).

As for `CC(=O)Nc1ccc(S(=O)(=O)NCCC(=O)N2CCN(c3ccccc3Cl)CC2)cc1`, the “activity change, negative = inhibition” value was -6.11% (inactive).

Turning to `O=S(=O)(NCCCCCCNS(=O)(=O)c1c(F)cccc1F)c1ccc2c(c1)OCCO2`, the “activity change, negative = inhibition” value is -1.56% (inactive).

With `C=CC[C@H](CC(=O)NCCO)C(=O)N[C@@H](COC(=O)[C@@H](CC=C)Cc1ccc(F)cc1)Cc1c[nH]c2ccccc12`, the “activity change, negative = inhibition” value was -0.684% (inactive).

Turning to `O=C(O[C@@H]1[C@H](Cc2ccccc2)NS(=O)(=O)[C@H]2C[C@@H]3C=C[C@]12O3)c1ccccc1Br`, the “activity change, negative = inhibition” value is 7.63% (inactive).

With `C=C(C)CNc1cc(S(=O)(=O)N2CCOCC2)ccc1Oc1ccccc1`, the “activity change, negative = inhibition” value was 5.13% (inactive).

For `Cc1cccc(N(Cc2ccccc2)C(=O)c2cc(S(=O)(=O)N3CCOCC3)ccc2F)c1`, the “activity change, negative = inhibition” value is 3.15% (inactive).

Turning to `CN(C)C(=O)COC(=O)c1cccc(S(=O)(=O)N2CC3(C)CC2CC(C)(C)C3)c1` (stereo unspecified), the “activity change, negative = inhibition” value was -0.764% (inactive).

As to `Fc1ccccc1-c1cc2cc3c(cc2cn1)OCO3`, the “activity change, negative = inhibition” value is -10% (inactive).

For `COc1ccc(NC(=O)c2cnc(NS(=O)(=O)c3ccccc3)nc2)cc1`, the “activity change, negative = inhibition” value was 0.171% (inactive).

Turning to `O=C1COc2ccc(C(=O)CSc3ccc(Br)cc3)cc2N1`, the “activity change, negative = inhibition” value was 2.41% (inactive).

As to `Cc1ccc(N2CC(C(=O)N3CCC4(CC3)CC(=O)c3ccccc3O4)CC2=O)cc1C` (stereo unspecified), the “activity change, negative = inhibition” value is -3.76% (inactive).

In the case of `CCN(c1ccccc1)S(=O)(=O)c1cccc(C(=O)NCc2ccccc2CN2CCOCC2)c1`, the “activity change, negative = inhibition” value is -2.52% (inactive).

Consider `C=CC[C@@H](CC(=O)N[C@H](CO)Cc1ccccc1)C(=O)N[C@H](C)COC(=O)[C@@H](CC=C)Cc1ccc(F)cc1`, for which the “activity change, negative = inhibition” value is -1.93% (inactive).

Consider `O=C1C=CN2CCCC2CC1` (stereo unspecified), for which the “activity change, negative = inhibition” value is 0.786% (inactive).

As for `COc1ccc(CNC(=O)C[C@H]2C[C@H](C(=O)N3CCOCC3)[C@@]3(CCC4CCCC4)c4[nH]c5ccc(Cl)cc5c4CCN3C2=O)cc1OC`, the “activity change, negative = inhibition” value is 0.526% (inactive).

Turning to `CC1Sc2ccc(C(=O)NCc3ccccc3Cl)cc2NC1=O` (stereo unspecified), the “activity change, negative = inhibition” value is -1.93% (inactive).

For `COc1cc(OC)cc(-c2c(-c3cccs3)c3cc(-c4ccc(OC)cc4F)ccc3n2C)c1`, the “activity change, negative = inhibition” value was 4.81% (inactive).

For the compound `Oc1ccccc1CN1CCN(C(c2ccccc2)c2ccccc2)CC1`, the “activity change, negative = inhibition” value was 10.3% (inactive).

Take `Cc1ccc(NS(=O)(=O)c2ccc(C(C)C)cc2)cc1S(=O)(=O)N1CCOCC1`: the “activity change, negative = inhibition” value is 0.449% (inactive).

In the case of `COC(=O)[C@]1(Cc2ccccc2)N[C@H](CN(C)S(=O)(=O)c2ccc(OC(F)(F)F)cc2)[C@@H]2C(=O)N(C)C(=O)[C@@H]21`, the “activity change, negative = inhibition” value is -0.118% (inactive).

For `COc1cc(Cl)ccc1OCc1cc(C(=O)N(C)CCc2c(C)n[nH]c2C)no1`, the “activity change, negative = inhibition” value was -1.42% (inactive).

`Cc1nn(Cc2ccccc2)c(C)c1C(=O)N1CCN(CC(=O)Nc2ccccc2Cl)CC1`: the “activity change, negative = inhibition” value is -1.85% (inactive).

Regarding `CC(C)N(Cc1nnc(-c2ccccc2Br)o1)C(=O)c1cc(Cl)nc2ccccc12`, the “activity change, negative = inhibition” value was -1.67% (inactive).

In the case of `O=S(=O)(NC1CCN(S(=O)(=O)c2ccc3c(c2)OCCO3)CC1)c1c(F)cccc1F`, the “activity change, negative = inhibition” value was -0.418% (inactive).

Take `CCCCN(CC(=O)Nc1cccc(S(=O)(=O)N2CCCC2)c1)Cc1nc2ccccc2c(=O)[nH]1`: the “activity change, negative = inhibition” value is 1.54% (inactive).

On to `COc1ccc(-c2cc(=O)oc3cc(OC(C)C(=O)Nc4ccc(CN5CCOCC5)cc4)ccc23)cc1` (stereo unspecified), for which the “activity change, negative = inhibition” value is -12.9% (inactive).

With `COc1ccc(NC(=O)c2sc(N)nc2-c2ccccc2)cc1`, the Potency is 12.6 µM (active).

On to `Nc1ccc(Nc2cc(O)c3ncccc3c2)cc1`, for which the “activity change, negative = inhibition” value is 7.2% (inactive).

For `COc1ccc(CN2C(CC(=O)Nc3cccnc3)c3ccc(C(F)(F)F)cc3S2(=O)=O)cc1` (stereo unspecified), the “activity change, negative = inhibition” value was -7.67% (inactive).

For the compound `CC(C)(C)OC(=O)C[C@@H]1C/C=C\C[C@H](CC(=O)N[C@@H](CO)Cc2ccccc2)C(=O)N[C@H](Cc2ccccc2)COC1=O`, the “activity change, negative = inhibition” value is 1.23% (inactive).

Regarding `COc1ccc(NS(=O)(=O)c2ccc3oc(SCC(N)=O)nc3c2)cc1`, the “activity change, negative = inhibition” value is -8.77% (inactive).

As to `COc1ccc2sc(-c3ccccc3OC)c(-c3ccc(OCCN4CCCC4)cc3)c2c1`, the “activity change, negative = inhibition” value was -1.61% (inactive).

Turning to `CCN(CC(=O)Nc1ccc(OC)cc1)C(=O)CSCc1ccc(C)cc1`, the “activity change, negative = inhibition” value was -0.391% (inactive).

For `COc1cccc(NC(=O)COC(=O)c2ccc3ccccc3n2)c1`, the “activity change, negative = inhibition” value was -6.77% (inactive).

`COc1ccc(S(=O)(=O)N2CCCCC2)cc1NC(=O)c1cc([N+](=O)[O-])ccc1N1CCOCC1`: the “activity change, negative = inhibition” value is 5.45% (inactive).

With `CCN(CC)S(=O)(=O)c1ccc(N2CCOCC2)c(NC(=O)C(C)Oc2ccc(F)cc2)c1` (stereo unspecified), the “activity change, negative = inhibition” value was 1.89% (inactive).

In the case of `Cc1ccc(-n2ncc3c2CC(C)(C)CC3NC(=O)Cc2c(C)noc2C)cc1` (stereo unspecified), the “activity change, negative = inhibition” value is 0.651% (inactive).

For the compound `CN=C(Nc1cccc(S(=O)(=O)N2CCOCC2)c1)c1ccccc1`, the “activity change, negative = inhibition” value was 0.254% (inactive).

As to `COC(=O)[C@]1(CC(C)C)N[C@H](c2ccc(SC3CCCCC3)cc2)[C@@H]2C(=O)N(C)C(=O)[C@@H]21`, the “activity change, negative = inhibition” value was 1.05% (inactive).

`O=C(NCCC(=O)N1O[C@@H]2C=C[C@H]1C2)OCC1c2ccccc2-c2ccccc21`: the “activity change, negative = inhibition” value was 4.42% (inactive).

In the case of `CCN(C[C@H]1N[C@@](Cc2ccccc2)(C(=O)OC)[C@H]2C(=O)N(Cc3ccccc3)C(=O)[C@@H]12)C(=O)c1ccc(C)cc1`, the “activity change, negative = inhibition” value was 1.12% (inactive).

For the compound `CCOC(=O)C1CCCN(C(=O)CSc2nnc3nc(C)cc(C)n23)C1` (stereo unspecified), the “activity change, negative = inhibition” value was -0.755% (inactive).

Take `COc1cccc(C2=CC(=O)C[C@H](c3ccc(OC)c(OC)c3)C2)c1`: the “activity change, negative = inhibition” value is -0.376% (inactive).

Turning to `CC(=O)Nc1ccc(SC[C@H](Cc2ccccc2)N2CC[C@@H](C)CCC2=O)cc1`, the “activity change, negative = inhibition” value is -9.05% (inactive).
